Screening data: PubChem BioAssay, National Center for Advancing Translational Sciences (NCATS)
Most compounds without a hit are left out; they make up all but 7.5% or so of the library.
NPC1 promoter act: activators of NPC1 promoter; hit rate 2.4% among 320,000; Huh7 NPC1 promoter luciferase reporter, 24 h; Potency, µM (top dose mostly 9.22 µM), for the others: at the highest dose activation, hits mostly activators; AID 485313; also: % of control where 0% means no effect; nearly all actives have a fitted effect of over 60% in size
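Huh7 reporter cells (NPC1 promoter driving luciferase) are dosed with compound for 24 h at 37 °C, 5% CO2; luciferase detection reagent is then added and luminescence measured after 10 min at ambient temperature.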
Rab9 prom act: activates the Rab9 promoter; hit rate 2.8% among 320,000; Potency, µM (titrated, usually from 9.22 µM), without a hit: top-dose activation, negative = inhibition, most hits filed as activators; Huh7 Rab9 promoter-luciferase reporter, luminescence, 24 h; AID 485297; also: % of control where 0% means no effect; nearly all actives have a fitted effect of over 60% in size
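Luminescence read-out: Huh7 cells stably expressing Rab9-luciferase, treated 24 h with compound at 37 °C, then lysed with luciferase reagent for 10 min at ambient before reading.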
ELG1 genotoxic: inducers of genotoxicity in HEK293T ELG1-luciferase cells; Potency, µM (highest dose often 46 µM), for inactives: top-dose activity change, positive = activation, usual class: activators; AID 504466; HEK293T ELG1-luciferase reporter, luminescence, 16 h; hit rate 1.3% among 330,000; also: % of control where 0% means no effect; nearly all actives have a fitted effect of over 60% in size
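HEK293T cells expressing luciferase-tagged ELG1 were exposed to compound or DMSO vehicle for 16 hr at 37 °C and 5% CO2. Luciferase activity was then measured with ONE-Glo after 30 min at room temperature.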
FLuc counter: firefly luciferase modulation, counter-screen for miR-21 project; hit rate 6.9% among 360,000; Potency, µM (doses to about 57.5 µM), inactives show at the top dose activity change, negative = inhibition, usual class: inhibitors; AID 588342; purified FLuc, Km substrates, luminescence inhibition; P08659;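 also: plate controls were vehicle for no effect and reference inhibitor for full effect; nearly all actives have a fitted effect of over 55% in size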
Target sequence (P08659 whole entry, looked up): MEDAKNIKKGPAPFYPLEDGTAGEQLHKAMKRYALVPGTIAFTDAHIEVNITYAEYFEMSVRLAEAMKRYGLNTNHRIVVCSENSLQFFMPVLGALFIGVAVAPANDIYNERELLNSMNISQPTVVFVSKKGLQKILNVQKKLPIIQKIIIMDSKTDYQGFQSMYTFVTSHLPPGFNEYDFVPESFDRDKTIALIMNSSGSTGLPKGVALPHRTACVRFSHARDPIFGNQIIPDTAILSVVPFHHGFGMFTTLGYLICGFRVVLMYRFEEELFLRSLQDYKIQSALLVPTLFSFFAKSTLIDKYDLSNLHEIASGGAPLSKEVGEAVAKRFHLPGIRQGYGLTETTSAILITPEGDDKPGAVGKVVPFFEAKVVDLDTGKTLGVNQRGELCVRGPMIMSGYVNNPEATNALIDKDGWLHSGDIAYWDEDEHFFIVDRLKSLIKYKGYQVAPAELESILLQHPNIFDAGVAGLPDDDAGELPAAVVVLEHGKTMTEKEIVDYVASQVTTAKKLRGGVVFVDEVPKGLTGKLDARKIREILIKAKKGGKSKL
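Biochemical qHTS of compounds, final roughly 60 µM downward over six points, against 10 nM purified firefly luciferase using Km concentrations of substrates (10 uM D-luciferin, 10 uM ATP) in Tris acetate pH 7.5 buffer; luminescence output.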
SMN2 splice up: SMN2 splice variant enhancement. HEK293 SMN2-luciferase splicing reporter, luminescence, 30-36 h. Potency, µM (top dose mostly 46.1 µM), without a hit: top-dose activity change, positive = activation, actives largely listed as activators. hit rate 2.8% among 210,000. AID 1458; also: % of control where 0% means no effect; nearly all actives have a fitted effect of over 55% in size
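HEK293 cells carry an SMN2 minigene-luciferase reporter in which exon 7 inclusion puts luciferase in frame. Cells were seeded at 2000 cells/well, attached for 10-12 hours, then exposed to compounds for 30-36 hours at 37C before ONE-Glo luminescence.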
KinaseGlo FLuc: Kinase-Glo luciferase inhibition (counter-screen); hit rate 0.28% among 200,000; Kinase-Glo luciferase, ATP luminescence, 8 min; AID 1379; Q27757; Potency, µM (top dose mostly 38.3 µM), for the others: at the top dose activity change, negative = inhibition, most hits filed as inhibitors; also: % is scaled to controls: 0 for no effect and ±100 for the full control effect; nearly all actives have a fitted effect of over 60% in size
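Inhibition of Kinase-Glo luciferase light generation was assessed at 10 uM ATP in pH 7.2 imidazole buffer, with luminescence measured after eight minutes at ambient temperature.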
The depositor's hits bear a star; ? = inconclusive; · = no result shown; [ ] = another dose, or the depositor's remark. Calls follow the shape of the dose curve; as a rule, active = well fitted curve in the direction sought with a large enough effect; inconclusive = small, poorly fitted or top-dose-only effect, or another doubt; inactive = no such curve, though single readings can be large; an effect the other way counts as inactive or inconclusive. Potency is read from the fitted curve at half-maximal effect.

SMILES	NPC1 promoter act	Rab9 prom act	ELG1 genotoxic	FLuc counter	SMN2 splice up	KinaseGlo FLuc
CCOC(=O)C1=NNC(C(=O)c2ccccc2)C1c1ccc(C)cc1 (configuration not stated)	1.1%	-1.1%	-0.5%	?	·	·
CCOc1ccc2nc(NC(=O)CN3CCN(c4ccccn4)CC3)sc2c1	·	·	·	?	-39.1%	-4.2%
CC12C(=O)N(c3nccs3)C(=O)C1C1C=CC2C1 (configuration not stated)	1.4%	-4.7%	1.4%	3.0%	-7.3%	4.0%
O=C(NNC(=O)c1ccccc1F)C1=NN(c2ccccc2)C(=O)CC1	3.4%	-5.9%	2.7%	0.1%	·	·
Cn1cc(C(=O)N/N=C/C(Br)=C/c2ccccc2)ccc1=O	1.1%	3.8%	12.1%	19µM*	4.3%[1.84 µM]	1.7%
O=C(Nc1ccccc1Cl)c1cc(=O)c2ccccc2o1	3.55µM*	?	?	15.1µM*	·	·
Cc1cc(C)c2sc(NC(=O)C3=COCCO3)nc2c1	0.562µM*	0.447µM*	?	2.13µM*	·	·
O=C(COC(=O)c1ccccn1)Nc1nc(-c2ccccc2)cs1	0.1%	21.0%	23.9%	?	·	·
NC(=NCCc1ccccc1)c1cccc([N+](=O)[O-])c1	-0.2%	2.5%	-0.5%	1.3%	·	·
COc1ccc(CCCc2nc3ccccc3[nH]2)cc1	-1.6%	-3.4%	-3.7%	?	·	·
Cc1ccc(Cl)cc1N1CCN(S(=O)(=O)c2ccc3c(c2)CCCN3C(=O)C2CCC2)CC1	·	·	·	-0.2%	·	·
COC(=O)c1cc2oc(C)cc2n1Cc1ccc(Cl)cc1	·	·	·	-7.3%	·	·
Cc1cc(N/N=C/c2ccc(O)cc2O)nc(N2CCOCC2)n1	-2.6%	-4.0%	3.7%	7.57µM*	·	·
CCn1cc(C(=O)Nc2ccccc2C(=O)OC)c(=O)c2ccc(C)nc21	0.562µM*	1.12µM*	?	3.38µM*	11.2µM*	-1.1%
COc1ccc(CCNC(=O)CCc2cn(C)c3ccccc23)c(OC)c1OC	-4.1%	-0.7%	-1.8%	-2.2%	·	·
CCc1ccc2nc(N(CCN(C)C)C(=O)c3ccc4ncsc4c3)sc2c1	2.82µM*	1.78µM*	3.66µM*	13.5µM*	·	·
CCOC(=O)c1ccc(CNC(=O)c2cc(COc3ccccc3SC)on2)o1	2.51µM*	?	?	8.49µM*	·	·
COc1ccc(-c2noc(-c3ccc(N4CCCC4)c([N+](=O)[O-])c3)n2)cc1OC	·	·	·	-17.0%	·	·
Cc1c(C(=O)OCC(=O)c2ccc3c(c2)OCCO3)oc2ccccc12	12.4%	22.5%	6.7%	9.53µM*	-11.2%	-2.0%
CCOC(=O)N1CCN(S(=O)(=O)c2ccc(C(=O)Nc3nnc(C4CC4)o3)cc2)CC1	-5.1%	2.4%	-3.0%	2.6%	-70.0%	2.8%
Cc1ccc(C)c(CN2C(=O)c3ccccc3S(=O)c3ccc(C(=O)NCc4ccccc4)cc32)c1 (configuration not stated)	·	·	·	0.3%	21.9%	·
Cc1nc2sccn2c(=O)c1S(=O)(=O)Nc1cccc(Cl)c1C	-2.0%	9.3%	2.2%	-0.2%	-31.7%	·
Cc1nnc(Sc2nc3ccccc3o2)c2ccccc12	-5.0%	-0.3%	15.0%	19µM*	·	0.3%
Cc1ccc(C(=O)Nc2ccc(-c3csc(C)n3)cc2)cc1	2.24µM*	?	?	?	140.2%	-6.0%
Cc1cnc(NC(=O)CCCNC(=O)c2ccc(Cl)cc2)s1	26.4%	?	?	8.49µM*	·	·
O=C(CCn1cnc2ccccc21)N/N=C/c1ccccc1O	0.7%	-35.4%	?	8.49µM*	-53.0%	-0.2%
O=C(Nc1nc2cc3c(cc2s1)OCCO3)C1CCCCC1	0.501µM*	0.316µM*	?	0.426µM*	·	·
CC(/C=C1\SC(=S)N(CCC(=O)Nc2cccc(C(=O)O)c2)C1=O)=C\c1ccccc1	-4.4%	-0.5%	0.4%	23.9µM*	·	·
COc1ccc(-c2cnnc(N/N=C/c3ccc(OC)c(OC)c3)n2)cc1	5.8%	-0.3%	-2.5%	2.69µM*	·	-19.4%
O=S(=O)(c1cccc(-c2cn3cc(Cl)ccc3n2)c1)N1CCOCC1	-3.6%	-0.7%	-7.1%	?	·	-3.3%
